For 16 molecules, binding signal results are on record in PMC12136788.

Changes are numbered by the printed parent chain. In all, about 5,800 sequences were measured (“enrichment r”: median about 0.68, highest 2% from about 11 on). Shown is part of a subset that was picked to be rich in the highest values.

First the molecules themselves.
B1: chr5:172042892:172042993:-|3pUTR|ENSG00000072786|msi1|FALSE|unique (ssRNA)
RNA: GGGAGUUCUACAGUCCGACGAUCGAUUCUCCCGCUUCAACCUUGAGUAGCUGGGACGACAGAUACAUGCUACUGCACCCAGCUAGGUUAAGGUUCUGUAUACUCUGUCUUUCUAAAGCAAUUCCCUGGAAAUUUUCUCAACAUCAACAGAGGAUUGAGCAUCA
B2: chr12:85264020:85264122:+|3pUTR|ENSG00000133640|unk|FALSE|unique (ssRNA)
RNA: GGGAGUUCUACAGUCCGACGAUCCAUAGUAUUUCAGUUACUUUCCACAGCUGUGUUGCUCAAUAAUAGCAUCCAGUGAACUUUAGUAUUUUUUUGUUUUUCCUGUAUUUUAUUAAAAUAUUUCAUCUAGAGAUAACUGAAGUGCAACAGAGGAUUGAGCAUCA
B3: chr1:32196422:32196614:+|3pUTR|ENSG00000084652|msi1|FALSE|unique (ssRNA)
RNA: GGGAGUUCUACAGUCCGACGAUCACAGUUGUUUCUGUGUCCUGUUCUACCCCCACUCCAGUACAUAACUACUAUGUACUGUGUAGAGCCAUUCUAUAUGCUGAAUGUUCUGCUGUUGCAAACUUGCCAGGGUAUUAGCCAGUGCAACAGAGGAUUGAGCAUCA
B4: chr17:67075675:67075776:-|3pUTR|ENSG00000198265|unk|FALSE|unique (ssRNA)
RNA: GGGAGUUCUACAGUCCGACGAUCAUUCCUUAUUUCCAUAGCCAGUCAAGGAUUCUAACGCUGCUUCCAUCUGAUACUCUUCUUAGAUUCUGCAUCAAAUGCUUAUUUUGACUUACAACAAGCUUACUCUUCCUCAGCAUUACACAACAGAGGAUUGAGCAUCA
B5: ENSG00000176244:stop:overlap|stop_codon|ENSG00000176244|stop_codon|NA|stop_codon (ssRNA)
RNA: GGGAGUUCUACAGUCCGACGAUCAAGAUGCGACGAGUGCCUAUAUUUCUAAAGCAAAGGAGCUGAUAGAAAAAUACGGAAUUUAGAAUACAGCAUAUGAGGAAUUUUUCCUUUUGAAGACUUCCAAAUGCUAUCAUGACCUAACAACAGAGGAUUGAGCAUCA
B6: chr3:97755980:97756081:+|3pUTR|ENSG00000080224|unk|FALSE|unique (ssRNA)
RNA: GGGAGUUCUACAGUCCGACGAUCUAAUUAAAAAUCUCUUUCCUACCUUUAGUAAUUUGUAGGAUGAACUGUAUGCAUUUAGAUAGAAAUUGCUUUUGUUAAAUUUACAUUUAAACACAUCUUCAUUCACUUAGAGAAGCCAUACAACAGAGGAUUGAGCAUCA
B7: chr19:33301014:33301115:-|3pUTR|ENSG00000245848|unk|FALSE|unique (ssRNA)
RNA: GGGAGUUCUACAGUCCGACGAUCUCCCUGCGAGGAGGGGAGAAUUCUUGGGGCUGAGCUGGGAGCCCGGCAACUCUAGUAUUUAGGAUAACCUUGUGCCUUGGAAAUGCAAACUCACCGCUCCAAUGCCUACUGAGUAGGGGGCAACAGAGGAUUGAGCAUCA
B8: chr8:41543231:41543332:+|3pUTR|ENSG00000147536|msi1|FALSE|unique (ssRNA)
RNA: GGGAGUUCUACAGUCCGACGAUCAAACCAUUAUUAAAUUUCCAUUCUGCAGCAGAAGGCACCUCUGGACGGCUCCCGGCUUGUAGUUUAAUGAAGUAUGUGCUCCCUGCUGUUAACCCGCAGCCCUCCCCAACUCUCCAGCAGCAACAGAGGAUUGAGCAUCA
B9: chr4:138171397:138171528:-|3pUTR|ENSG00000151012|msi1|total|mutant (ssRNA)
RNA: GGGAGUUCUACAGUCCGACGAUCAUUAUGGCAAAGAGGAGAGAAAGAAAUUUAUUUUACAUUGACAUUGCAUUGCUUCCCCUCCGAUACCAAUUCCGAUAACAAACACUCAUGCUUUAAUGGAUUAUACCCAGAGCACUUUGACAACAGAGGAUUGAGCAUCA
B10: chr4:138171397:138171528:-|3pUTR|ENSG00000151012|msi1|FALSE|unique (ssRNA)
RNA: B9 RNA with C83U, C84A, C95U, C96A
B11: ENSG00000070961:be:win_5101|3pUTR|ENSG00000070961|bound_else_gene|NA|bound_elsewhere_windowed (ssRNA)
RNA: GGGAGUUCUACAGUCCGACGAUCAUGACCACCAUUGUCUUUGAUACAUUUAUUUUAAUUCUUAAGUGGCCAAAUAACAGAUUAGGUAAAAUGAGAUUACAUGAAAAGGUUCUAAAAUGAUAUAUUUAGAUGCAAUAAUUAACCCAACAGAGGAUUGAGCAUCA
B12: chr8:41543231:41543332:+|3pUTR|ENSG00000147536|msi1|total|mutant (ssRNA)
RNA: B8 RNA with U83C, A84C
B13: chr15:78283234:78283431:-|three_prime_utr|ENSG00000140395|control|control|control (ssRNA)
RNA: GGGAGUUCUACAGUCCGACGAUCUCUCCAGGCUUAUGCUGCAAAGAGAAUGUACGGAUUGAUCAUGACAUUCCUUACCUUCUUAGGCUUGUUUAAAAGAAAUAUAGCAUUUAUUGUAGCAAAGACUUAAAUUUUGUAGAUACACAACAGAGGAUUGAGCAUCA
B14: chr3:31636526:31636632:+|3pUTR|ENSG00000163527|unk|FALSE|unique (ssRNA)
RNA: GGGAGUUCUACAGUCCGACGAUCCAAAAUGUGAUGAGAGCUUCUUGAACCGGUAAACUAGUACAGGUCUGAGAAAGACAUAUUAGAAGAAUCAUUAUACUUCCUUGAAUUAUAUUUAUUUUCAUGUUUCUCUAAUGCAAAGAACAACAGAGGAUUGAGCAUCA
B15: chr3:62294137:62294238:+|3pUTR|ENSG00000144724|msi1|FALSE|unique (ssRNA)
RNA: GGGAGUUCUACAGUCCGACGAUCUGAGACCCUUUAGUUAUUCUCCAUUAAUGCUUCUUAGUUUGUAAUACCAUACCUCACAGUAGGUAGAAGAAUGAAAACUUCUGCAGGUGUGUAAUUUUGAAACUAGUCCUCUAAAAAUUCCAACAGAGGAUUGAGCAUCA
B16: chr6:53267885:53267986:-|3pUTR|ENSG00000012660|msi1_unk|FALSE|overlapping (ssRNA)
RNA: GGGAGUUCUACAGUCCGACGAUCUUUAAUGUAAAUCUAAUAGUACUUGUAAUUUCUUUCUGCUUAGAAUCUAAAGAUGUGUUUAGAACCUCUUGUUUAAAAAUAAUAGACUGCUUAUCAUAAAAUCACAUCUCACACAUUUGACAACAGAGGAUUGAGCAUCA

The target in the assay is T1, UNK ZnF1-6 (called full-length) (human, UniProt Q9C0B0 30-357).
T1 sequence: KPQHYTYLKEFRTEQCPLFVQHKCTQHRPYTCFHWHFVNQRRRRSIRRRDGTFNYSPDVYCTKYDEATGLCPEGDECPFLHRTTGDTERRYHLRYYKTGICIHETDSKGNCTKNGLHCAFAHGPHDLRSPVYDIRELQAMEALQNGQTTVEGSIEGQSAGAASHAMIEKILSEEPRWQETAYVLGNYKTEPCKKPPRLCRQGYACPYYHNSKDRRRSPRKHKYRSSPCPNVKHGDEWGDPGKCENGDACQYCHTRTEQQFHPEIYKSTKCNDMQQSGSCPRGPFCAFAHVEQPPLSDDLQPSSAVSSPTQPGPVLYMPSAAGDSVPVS
Kind of assay: nsRBNS (natural sequence RNA bind-n-seq); RBNS binding buffer (assumed for nsRBNS): 25 mM Tris pH 7.5, 150 mM KCl, 3 mM MgCl2, 0.01% Triton X-100, 500 ug/ml BSA, 20 U/ml SUPERase-In, 4 C; UNK is unkempt and MSI1 is Musashi-1; names of the RNAs are library labels; protein concentration not given here; high values mean tight binding.
Take B1: the binding signal came out at 0.494 enrichment R.
Then B2, with 10 enrichment R.
Consider B3, for which the binding signal amounted to 0.631 enrichment R.
B4: the binding signal was found to be 1.05 enrichment R.
Under B5 stands 0.808 enrichment R; under B6, 10.1 enrichment R; under B7, 4.16 enrichment R.
Take B8: the binding signal was 11.4 enrichment R.
Then B9, with 0.489 enrichment R; and B10, with 73.9 enrichment R.
In turn, B11 yielded a binding signal of 3.73 enrichment R.
B12: the binding signal was found to be 1.48 enrichment R.
In the case of B13, the binding signal turned out to be 13.8 enrichment R.
Then B14, with 1.21 enrichment R.
B15 displayed a binding signal of 16.2 enrichment R.
Molecule B16 registered a binding signal of 10.2 enrichment R.
